Screen size: about 360,000 compounds; about 11,000 (3.1%) were called active. About 4% were inconclusive and are not listed. The call rests on the fitted dose curve; in most records, active means well fitted inhibition curve with a large enough effect; inconclusive means small, poorly fitted or top-dose-only effect; inactive means no such curve, though single readings can be large or run the other way. What follows is part of a selection rich in actives, with near analogues and random picks from the rest. Where a call stands in place of a potency, no number is given.
Potency means the concentration at half of the fitted maximal effect.

The target in the experiment is Schistosoma mansoni thioredoxin glutathione reductase (TGR) (UniProt Q962Y6). The experiment in a line: qHTS Assay for the Inhibitors of Schistosoma Mansoni Peroxiredoxins. Further: nearly all actives have a fitted effect of over 60% in size. To be noted: purified TGR, DTNB reduction, TNB absorbance 405 nm; series mostly up to 114 µM. An excerpt:
Schistosomiasis is a major neglected tropical disease that currently affects over 200 million. It is caused by different species of flatworms, such as Schistosoma mansoni. Over the last century, drugs to treat the disease have evolved from potassium antimonyl tartrate, artemisinin, oxamniquine, to praziquantel, with praziquantel remaining the universally-used single drug of choice over the past three decades. However, transmission rates have changed little with praziquantel, and there is evidence for the development of drug resistant parasites. Because there is currently no suitable alternative therapy available, there is an urgent need to identify new targets and drugs for schistosomiasis treatment. Thioredoxin glutathione reductase (TGR), one uniquely positioned S. mansoni enzyme, has been identified as a major component of the worms' distinct and compressed antioxidant "firewall". TGR is a multifunctional enzyme that catalyzes the interconversion between reduced and oxidized forms of both glutathione (GSH) and thioredoxins, thus making it an attractive new antiparasitic target. Recently, a quantitative high-throughput screen of the NIH Molecular Libraries Small Molecule Repository (MLSMR, ~71K at the time of the screen in 2007) was performed using an assay that targeted both TGR and peroxiredoxin2 (Prx2, an H2O2-reducing enzymatic component of the S. mansoni redox "firewall") by following the decrease of NADPH fluorescence. […] Additional mechanistic link between exogenous NO donation and parasitic injury for the oxadiazole-2-oxide class of compounds was also expanded and better defined. Although the screen addressed both TGR and Prx2, the assay required post-screen target deconvolution for further characterization of the actives. In addition, the fluorescence assay was also subject to fluorescence interference from compound library members. We have developed a 1536-well-based kinetic HTS assay to address TGR alone. The assay followed the reduction of 5, 5'-dithiobis (2-nitrobenzoic acid) (DTNB) (Ellman's reagent) by NADPH and measured the increase in absorbance at 412 nm of the reaction product, TNB. […] This assay format can be used to screen the current MLSMR collection (with >300K compounds available) to find novel TGR inhibitors. Furoxan is a good choice to serve as a positive control in the primary HTS assay.
Three microliters of reagents (100 uM NADPH and 20 nM TGR or 100 uM NADPH as no-enzyme control) were dispensed into 1,536-well black clear-bottomed plates. Compounds (23 nL) were transferred via Kalypsys pin tool equipped with 1536-pin array (10 nL slotted pins, V&P Scientific, San Diego, CA). The plates were then be incubated for 15 min at room temperature, and 1 uL aliquot of 500 uM NADPH were added, immediately followed by a 1 uL aliquot of 15 mM DTNB to start the reaction. The plate was transferred to a ViewLux high-throughput CCD imager (Perkin-Elmer, Wellesley, MA) where kinetic measurements of the TNB absorbance were acquired using a 405 excitation filter. Throughout the screen, reagent bottles and all liquid lines were made light-tight to minimize reagent degradation. All screening operations were performed on a fully integrated robotic system (Kalypsys, San Diego, CA) containing one RX-130 and two RX-90 anthropomorphic robotic arms (Staubli, Duncan, SC). Library plates were screened starting from the lowest and proceeding to the highest concentration, and a "double-dipping" step of the highest concentration was required to access higher concentrations of compounds. Vehicle-only plates, with DMSO being pin-transferred to the entire column 5-48 compound area, were inserted uniformly at the beginning and the end of each library in order to monitor for and record any shifts in the background, which can be affected by reagent dispensers or loss in enzyme activity overtime. […]
For `Cc1ccc(-c2nnc(SCc3ccccc3C)o2)cc1`, the Potency entry is “inactive”. As to `O=C(CSCc1ccccc1)Nc1ccccc1`, the Potency result was “inactive”. As to `CC(=O)NCC(O)c1ccc([N+](=O)[O-])cc1` (centres undefined), the Potency result is “inactive”.

`NC(=O)c1ccsc1NC(=O)c1ccco1`: the Potency is 44.7 µM (active). The same measure for `CCN(CC)CCNC(=O)CN1N=C(c2ccc(OC)cc2)CCC1=O`: “inactive”; for `Cc1ccc(S(=O)(=O)N2CCCc3cc(NS(=O)(=O)c4cc(C)ccc4C)ccc32)cc1`: “inactive”; for `O=[N+]([O-])c1cc(-c2nc(-c3ccccc3)no2)ccc1NCc1ccco1`: “inactive”. The same measure for `Cc1ccc(CNC(=O)CCCNC(=O)c2ccc(Cl)cc2)n1C`: 25.1 µM (active); for `Cc1ccc(-n2ncc3c(NCCCn4ccnc4)ncnc32)cc1Cl`: “inactive”. For `CC(C)c1ccc(NC(=O)c2ccc3c(O)c(S(=O)(=O)c4ccccc4)c(=O)[nH]c3c2)cc1` the value was “inactive”. For `CCOCCCNC(=O)c1c(NC(=O)Cc2coc3c(C)c(C)ccc23)sc2c1CCC2`, the Potency entry is “inactive”.

`Cc1nc(CN2CCN(C(=O)CCc3nnc(Cc4c[nH]c5ccccc45)o3)CC2)cs1`: the Potency is 39.8 µM (active).

Regarding `Cc1ccccc1-n1nc(C)c2c1N=C1C(Cl)=CC(Cl)=CN1C2c1ccc(C(=O)O)cc1` (centres undefined), the Potency is 35.5 µM (active). The same measure for `CCOc1ccc(C(=O)N2CCN(CCc3ccccn3)CC2)cc1`: “inactive”; for `CCOc1ccc(N(CC(=O)Nc2cccc(OC)c2)S(C)(=O)=O)cc1`: “inactive”. On to `Cc1ccc(Cl)cc1NC(=O)CCC(=O)N1CC(C)Sc2ccccc21` (centres undefined), for which the Potency result was “inactive”. The same measure for `COc1ccccc1CNc1nccn(-c2ccc(F)cc2)c1=O`: “inactive”. With `Cc1cccc(N2CCN(C(=O)c3ccc(Nc4nc5ccccc5n5nnnc45)cc3)CC2)c1C`, the Potency result was “inactive”. Take `COc1cc(C(=S)N2CCOCC2)ccc1O`: the Potency entry was “inactive”.

`COC(=O)CN(c1cccc(C(C)=O)c1)S(C)(=O)=O`: the Potency was 50.1 µM (active). For the molecule `O=C(Nc1nc(-c2ccco2)c(-c2ccco2)s1)c1ccco1`, the Potency was 7.94 µM (active). As for `CCn1c(SCC(=O)Nc2cc(C)c(Cl)cc2OC)nnc1-c1ccco1`, the Potency entry was “inactive”. In the case of `Fc1ccc(-c2ccc(-c3nn4c(-c5ccco5)nnc4s3)o2)cc1`, the Potency was 50.1 µM (active).

As to `COc1ccc(-c2cc(-c3nc(-c4cc(OC)c(OC)c(OC)c4)no3)[nH]n2)c(OC)c1`, the Potency result is “inactive”. As to `Cc1ccc(C(=O)NC(=S)NCc2cccnc2)cc1`, the Potency entry was “inactive”. For `COC(=O)c1ccccc1NC(=O)c1cncc(Br)c1` the value was “inactive”; for `CCc1cc(C(N)=O)c(NC(=O)c2ccc(OC)cc2)s1`, “inactive”; for `Cc1cc(C)n2nc(CNS(=O)(=O)c3c(F)c(F)c(F)c(F)c3F)nc2n1`, 17.8 µM (active). The same measure for `CCC(=O)N1CCc2cc(Br)cc(S(=O)(=O)Nc3ccc(C)cc3C)c21`: “inactive”.

For `CCN1CCCC1CNC(=O)c1cc2c(=O)n(C)c3ccccc3c2n1C` (centres undefined), the Potency was 50.1 µM (active). As to `O=C(NC1CC(=O)N(c2ccc(Cl)cc2)C1)C1CCCC1` (centres undefined), the Potency result was “inactive”. Take `CN(Cc1cccc2ncccc12)C(=O)CC1C(=O)NCCN1Cc1ccc(F)cc1` (centres undefined): the Potency was 35.5 µM (active). Regarding `COc1ccc(S(=O)(=O)c2c(Nc3ccc(C)cc3)sc(C(=O)c3ccc(C)cc3)c2N)cc1`, the Potency entry was “inactive”. For the molecule `COc1cc(C(c2c(NC(=O)c3ccco3)sc(C)c2C)N2CCOCC2)cc(OC)c1OC` (centres undefined), the Potency result is “inactive”. In the case of `CCOC(=O)c1cccc(NS(=O)(=O)c2cn(C)c(C)n2)c1`, the Potency result is “inactive”. For `COc1ccc2c(Cl)c(C(=O)NCc3ccco3)sc2c1`, the Potency result is “inactive”. For `CCc1ccccc1NC(=O)c1ccc(F)c(S(=O)(=O)NC2CCCCCC2)c1` the value was “inactive”; for `Cc1cccc(-n2c(O)c(C=Nc3ccccc3N)c(=O)[nH]c2=O)c1`, “inactive”; for `Cc1cccc(NC(=O)N2CCN(C)c3ncccc32)c1C`, “inactive”. With `CC(CN1CCOCC1)c1ccccc1` (centres undefined), the Potency result was “inactive”.

In the case of `COC(=O)c1cc(S(=O)(=O)N2CCN(c3cc(Cl)ccc3C)CC2)c[nH]1`, the Potency entry was “inactive”. For `COc1ccc(C)cc1N(C)C(=O)c1c(C)oc2ncnc(N3CCOCC3)c12`, the Potency result was “inactive”.

Regarding `CC(=O)c1cc(-c2ccccc2)n(CC(=O)NC2CCCCC2)c1C`, the Potency entry is “inactive”. Take `CCC(=O)N1CCc2cc(S(=O)(=O)NC(C(=O)Nc3ccc(C(C)=O)cc3)C(C)C)ccc21` (centres undefined): the Potency entry was “inactive”. The same measure for `COc1ccc(/C=C(\C#N)C(=O)OCC(=O)N(C)C2CCS(=O)(=O)C2)cc1` (centres undefined): “inactive”; for `Cc1cc(C)nc(SC(C)C(=O)N/N=C/c2cccs2)n1` (centres undefined): “inactive”; for `C/C(=N\NC(=O)c1ccc2ccccc2c1)c1cccnc1`: “inactive”. Take `Cc1ccc(OCC(=O)Nc2ccc(Cl)c(-c3nc4ccccc4[nH]3)c2)cc1C`: the Potency result was “inactive”.

In the case of `COc1ccc(OC)c(NC(=O)C2CCN(S(=O)(=O)c3ccc(C)cc3)CC2)c1`, the Potency entry was “inactive”.

For the origin of these results see PubChem BioAssay AID485364 (National Center for Advancing Translational Sciences (NCATS), 2010).
